This passage reports outcome and AC50 results from PubChem BioAssay (EPA / NIEHS).

Each structure is given as a SMILES string. Results filed as inconclusive are left out. The source made the active and inactive calls. The calls were made as follows, unless noted: active = hit-call score of the fitted dose curve at least 0.9, where 1 is the maximum; inactive = score below 0.9.

The target of assay [1] is Transcriptional activator Myb (Homo sapiens) (UniProt P10242). In words: ATG_Myb_CIS: Attagene CIS-FACTORIAL HepG2 Assay for human Myeloblastosis (Myb) Proto-Oncogene Transcription Factor (AID 2282986). The settings on record: HepG2 Attagene CIS-FACTORIAL Myb reporter transcription; actives raise or lower the signal. The essentials:
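Fluorescence signals from capillary electrophoresis of RT-PCR-amplified reporter cDNA give the read-out. Cells: HepG2 transfected with multiple cis-regulated reporter units. Exposure lasts 24 hours; DMSO defines baseline for gain or loss of signal.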

For assay [2], the target named is Nuclear respiratory factor 1 (Homo sapiens) (UniProt Q16656). Nature of the assay: ATG_NRF1_CIS: Attagene CIS-FACTORIAL HepG2 Assay for human Nuclear Respiratory Factor 1 (NRF1) Orphan Gene (AID 2282987). The note with it: HepG2 NRF1 cis-element reporter, Attagene multiplex; actives raise or lower the signal. The essentials: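 Transcriptional reporter readout, one component of a 52-endpoint multiplexed HepG2 panel. Exposure 24 h; mRNA detected via RT-PCR and fluorescent capillary electrophoresis; fitting in both directions against DMSO.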

The nature of assay [3]: ATG_NFI_CIS: Attagene CIS-FACTORIAL HepG2 Assay for human Nuclear Factor I (NFI) (AID 2282989). The note with it: HepG2 cis-regulatory reporter, NFI response element transcription; actives raise or lower the signal. An outline of the steps: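 Transfected HepG2 liver cells, exposed 24 h, supplied total RNA for oligo(dT) reverse transcription and reporter-specific PCR. Labelled, HpaI-cut fragments were sized by capillary electrophoresis; DMSO set the baseline for bidirectional fitting.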

Assay [4] has as its target Myc proto-oncogene protein (Homo sapiens) (UniProt P01106). Nature of the assay: ATG_Myc_CIS: Attagene CIS-FACTORIAL HepG2 Assay for human Myelocytomatosis (Myc) Proto-Oncogene Transcription Factor (AID 2282990). The note with it: HepG2, Attagene cis-reporter transcription factor activity; actives raise or lower the signal. The essentials:
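DMSO-normalised, bidirectionally fitted reporter mRNA signal. HepG2 cells transfected with cis reporter constructs, treated 24 h; transcripts detected by RT-PCR, 6-FAM primer extension and CE.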

Assay [5] in a line: ATG_NF_kB_CIS: Attagene CIS-FACTORIAL HepG2 Assay for human Nuclear Factor Kappa B (NF-kB) (AID 2282991). The note with it: HepG2 Attagene cis-factorial NF-kB reporter mRNA; actives raise or lower the signal. An outline of the steps: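 HepG2, transient multi-reporter transfection, cis promoter elements (endogenous TFs). 24 h exposure. Total RNA → RT → PCR → 6-FAM label → HpaI → CE. Gain/loss vs DMSO.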

A short description of assay [6]: ATG_NRF2_ARE_CIS: Attagene CIS-FACTORIAL HepG2 Assay for human Nuclear Factor Erythroid 2 Related Factor 2 (NFR2) response to Antioxidant Response Elements (ARE) (AID 2282992).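 As to AC50: reporter mRNA level measured by RT-PCR and capillary electrophoresis fluorescence.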 The note with it: HepG2 Attagene ARE/NRF2 reporter, transcription factor activity; actives raise or lower the signal. An outline of the steps: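 Multiplexed reporter mRNA profiling in HepG2 after a 24 h chemical exposure. Curves fitted in both directions relative to DMSO negative control.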

The nature of assay [7]: ATG_Oct_MLP_CIS: Attagene CIS-FACTORIAL HepG2 Assay for human Octamer-Binding Transcription Factor (Oct) (AID 2282993). The settings on record: HepG2 Attagene cis-factorial Oct reporter, mRNA; actives raise or lower the signal. An outline of the steps:
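Using HepG2 cells bearing transfected cis-reporter constructs, mRNA induction was read after 24 h by fluorescent RT-PCR and capillary electrophoresis, with DMSO defining baseline for gain- or loss-of-signal fits.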

Assay [8] concerns the target Cellular tumor antigen p53 (Homo sapiens) (UniProt P04637). Nature of the assay: ATG_p53_CIS: Attagene CIS-FACTORIAL HepG2 Assay for human p53 Transcription Factor (AID 2282994). The settings on record: HepG2 p53 cis-element reporter, Attagene mRNA; actives raise or lower the signal. The essentials: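 Multiplexed reporter mRNA assay in human HepG2 liver cells; cis-regulated units report endogenous factor activity. Values come from bidirectional curve fitting against DMSO negative control after 24 h treatment.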

The nature of assay [9]: BSK_3C_TissueFactor: BioMAP Diversity Plus: 3C Assay for Tissue Factor Biomarker Activity (AID 2282997). The settings on record: BioMAP 3C HUVEC, tissue factor biomarker readout; actives raise or lower the signal. An outline of the steps: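 Primary human umbilical vein endothelial cells in the 3C system were exposed to test chemical for 24 h, then Tissue Factor measured by ELISA. Activity was fitted bidirectionally against DMSO as negative control and baseline.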

A short description of assay [10]: BSK_3C_uPAR: BioMAP Diversity Plus: 3C Assay for Urokinase-type plasminogen activator receptor (uPAR) Biomarker Activity (AID 2282998). The note with it: BioMAP 3C HUVEC, uPAR biomarker ELISA; actives raise or lower the signal. An outline of the steps: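 In this endothelial cell-based assay, human umbilical vein primary cells were treated with chemicals and harvested at 24 h. uPAR was quantified using ELISA, with gains or losses fitted relative to DMSO controls.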
A general note: ELISA stands for enzyme-linked immunosorbent assay.

The nature of assay [11]: BSK_3C_VCAM1: BioMAP Diversity Plus: 3C Assay for Vascular cell adhesion molecule 1 (VCAM1) Biomarker Activity (AID 2282999). The settings on record: BioMAP 3C HUVEC, VCAM1 ELISA, cytokine-stimulated; actives raise or lower the signal. The essentials: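 Human umbilical vein endothelial cells were dosed with compound for 24 h, after which cell-surface VCAM-1 was quantified by ELISA. Bidirectional curve fitting used DMSO as negative control and activity baseline.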

Assay [12] is described as follows: BSK_4H_Eotaxin3: BioMAP Diversity Plus: 4H Assay for Eotaxin 3 Biomarker Activity (AID 2283000).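 As to outcome: CCL26 protein level quantified by ELISA in parallel with SRB cytotoxicity check.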 The settings on record: primary human endothelial cells (HUVEC); actives raise or lower the signal. The essentials: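 HUVEC, 24 h post-dose, ELISA for Eotaxin-3/CCL26. Gain or loss of signal fitted bidirectionally vs DMSO baseline.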
The target of assay [13] is human Peroxisome Proliferator-activated Receptor alpha (PPARa), PPARA (gene 5465) (UniProt Q07869). In words: ATG_PPARa_TRANS: Attagene TRANS-FACTORIAL HepG2 Assay for human Peroxisome Proliferator-activated Receptor alpha (PPARa) (AID 2283001; active = hit-call score of the fitted dose curve at least 0.9, where 1 is the maximum). An outline of the steps: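 HepG2 cells transiently transfected with multiplexed GAL4-UAS reporter units and chimeric NR-Gal4 constructs were dosed for 24 h. Reporter mRNA was measured by RT-PCR with fluorescent labelling and capillary electrophoresis; gain of signal fitted against DMSO.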

Read-out in assay [14]: Intercellular Adhesion Molecule 1 (ICAM1), ICAM1 (gene 3383)
In words: BSK_3C_ICAM1: BioMAP Diversity Plus: 3C Assay for Intercellular Adhesion Molecule 1 (ICAM1) Biomarker Activity (AID 2283003). The settings on record: primary human endothelial cells (HUVEC); actives raise or lower the signal. The essentials:
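Human vascular endothelial primary cells, 3C conditions, 24 h treatment. ICAM-1 by ELISA.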

A short description of assay [15]: BSK_3C_Proliferation: Cell Proliferation Assessment in the BioMAP Diversity Plus: 3C Assay (AID 2283006).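 As to AC50: potency may reflect either rise or fall in cell number versus DMSO.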 The settings on record: primary human endothelial cells (HUVEC). The essentials:
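Proliferation of human vascular endothelial primary cells after 48 h dosing, quantified as SRB-stained protein at 560 nm relative to DMSO.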

For assay [16], the target named is Nuclear receptor subfamily 1 group I member 2 (Homo sapiens) (UniProt O75469). Nature of the assay: ATG_PXR_TRANS: Attagene TRANS-FACTORIAL HepG2 Assay for human Pregnane X Receptor (PXR) (AID 2283008; active = hit-call score of the fitted dose curve at least 0.9, where 1 is the maximum). The essentials: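 Measures mRNA induction of a GAL4-UAS-driven reporter in human HepG2 cells transiently expressing PXR fused to Gal4, following 24 h treatment. DMSO served as negative control and baseline.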

The target in assay [17] is human Peroxisome Proliferator-activated Receptor delta (PPARd), PPARD (gene 5467) (UniProt Q03181). In words: ATG_PPARd_TRANS: Attagene TRANS-FACTORIAL HepG2 Assay for human Peroxisome Proliferator-activated Receptor delta (PPARd) (AID 2283002; active = hit-call score of the fitted dose curve at least 0.9, where 1 is the maximum). An outline of the steps:
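Measured quantity: GAL4-UAS reporter transcript induction in HepG2 after 24 h chemical dosing, with NR-Gal4 chimeras supplied by transient transfection. Detection by RT-PCR and capillary electrophoresis; upward fit against DMSO.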

Assay [18] concerns the target Peroxisome proliferator-activated receptor gamma (Homo sapiens) (UniProt P37231). Nature of the assay: ATG_PPARg_TRANS: Attagene TRANS-FACTORIAL HepG2 Assay for human Peroxisome Proliferator-activated Receptor-gamma (PPARg) (AID 2283007; active = hit-call score of the fitted dose curve at least 0.9, where 1 is the maximum). An outline of the steps:
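Multiplexed reporter transcription units in HepG2, 24 h dosing, reporter transcripts quantified by fluorescent RT-PCR and capillary electrophoresis. Increase over DMSO scored.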

The target in assay [19] is human Retinoic Acid Receptor gamma (RARg), RARG (gene 5916) (UniProt P13631). Nature of the assay: ATG_RARg_TRANS: Attagene TRANS-FACTORIAL HepG2 Assay for human Retinoic Acid Receptor gamma (RARg) (AID 2283009; active = hit-call score of the fitted dose curve at least 0.9, where 1 is the maximum). An outline of the steps:
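HepG2, RARg-GAL4 TRANS system, 24 h exposure; reporter mRNA by RT-PCR + CE fluorescence; increase over DMSO.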

Assay [20] deals with Retinoic acid receptor alpha (Homo sapiens) (UniProt P10276). In words: ATG_RARa_TRANS: Attagene TRANS-FACTORIAL HepG2 Assay for human Retinoic Acid Receptor alpha (RARa) (AID 2283005; active = hit-call score of the fitted dose curve at least 0.9, where 1 is the maximum). An outline of the steps: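 HepG2 cells transiently transfected with multiple reporter units expressing chimeric RARα-GAL4 fusion, with GAL4-UAS-driven reporters. After 24 h compound exposure, reporter mRNA induction quantified by RT-PCR and capillary electrophoresis with fluorescent labeling; gain-of-signal fitted relative to DMSO control.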
Retinoic acid receptor alpha (Homo sapiens), sequence (P10276 whole entry, looked up, the tested form may be a part): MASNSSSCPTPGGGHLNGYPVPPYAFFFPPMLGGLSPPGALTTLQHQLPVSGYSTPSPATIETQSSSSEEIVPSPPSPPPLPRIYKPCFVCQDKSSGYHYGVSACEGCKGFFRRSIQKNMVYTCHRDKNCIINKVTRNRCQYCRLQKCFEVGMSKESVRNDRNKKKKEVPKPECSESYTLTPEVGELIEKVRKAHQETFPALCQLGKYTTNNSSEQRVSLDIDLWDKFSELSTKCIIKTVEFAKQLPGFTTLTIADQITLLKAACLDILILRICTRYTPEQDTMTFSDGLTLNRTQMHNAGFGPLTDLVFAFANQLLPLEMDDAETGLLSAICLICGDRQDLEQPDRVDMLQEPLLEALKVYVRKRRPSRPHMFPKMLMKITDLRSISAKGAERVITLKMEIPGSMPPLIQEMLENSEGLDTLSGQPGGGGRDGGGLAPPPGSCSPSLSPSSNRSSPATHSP

human Peroxisome Proliferator-activated Receptor alpha (PPARa), PPARA (gene 5465), sequence (Q07869 whole entry, looked up, the tested form may be a part): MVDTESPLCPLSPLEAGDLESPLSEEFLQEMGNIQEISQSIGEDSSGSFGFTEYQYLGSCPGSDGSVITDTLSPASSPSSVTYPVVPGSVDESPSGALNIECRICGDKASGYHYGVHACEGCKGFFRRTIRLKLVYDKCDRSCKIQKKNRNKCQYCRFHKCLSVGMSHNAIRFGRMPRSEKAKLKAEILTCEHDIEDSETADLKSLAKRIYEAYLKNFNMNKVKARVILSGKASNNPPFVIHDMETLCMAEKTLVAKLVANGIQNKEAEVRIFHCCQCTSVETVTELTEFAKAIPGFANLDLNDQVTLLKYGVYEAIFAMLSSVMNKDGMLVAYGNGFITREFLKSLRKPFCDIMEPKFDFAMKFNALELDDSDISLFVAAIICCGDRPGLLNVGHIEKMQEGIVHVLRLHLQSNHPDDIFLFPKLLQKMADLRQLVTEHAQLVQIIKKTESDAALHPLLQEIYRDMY
Nuclear receptor subfamily 1 group I member 2 (Homo sapiens), sequence (O75469 whole entry, looked up, the tested form may be a part): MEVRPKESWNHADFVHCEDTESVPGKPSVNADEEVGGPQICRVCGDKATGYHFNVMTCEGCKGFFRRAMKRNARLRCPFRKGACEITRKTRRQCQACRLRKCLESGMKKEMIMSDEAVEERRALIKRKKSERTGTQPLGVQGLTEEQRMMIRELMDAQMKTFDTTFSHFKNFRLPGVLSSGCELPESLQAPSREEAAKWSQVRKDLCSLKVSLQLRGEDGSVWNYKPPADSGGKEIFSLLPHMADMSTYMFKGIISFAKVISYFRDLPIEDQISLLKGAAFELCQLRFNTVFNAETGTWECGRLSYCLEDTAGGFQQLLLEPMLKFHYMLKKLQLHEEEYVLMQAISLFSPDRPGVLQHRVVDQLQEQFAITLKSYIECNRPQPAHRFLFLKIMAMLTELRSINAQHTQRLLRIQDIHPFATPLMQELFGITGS
Nuclear respiratory factor 1 (Homo sapiens), sequence (Q16656 whole entry, looked up): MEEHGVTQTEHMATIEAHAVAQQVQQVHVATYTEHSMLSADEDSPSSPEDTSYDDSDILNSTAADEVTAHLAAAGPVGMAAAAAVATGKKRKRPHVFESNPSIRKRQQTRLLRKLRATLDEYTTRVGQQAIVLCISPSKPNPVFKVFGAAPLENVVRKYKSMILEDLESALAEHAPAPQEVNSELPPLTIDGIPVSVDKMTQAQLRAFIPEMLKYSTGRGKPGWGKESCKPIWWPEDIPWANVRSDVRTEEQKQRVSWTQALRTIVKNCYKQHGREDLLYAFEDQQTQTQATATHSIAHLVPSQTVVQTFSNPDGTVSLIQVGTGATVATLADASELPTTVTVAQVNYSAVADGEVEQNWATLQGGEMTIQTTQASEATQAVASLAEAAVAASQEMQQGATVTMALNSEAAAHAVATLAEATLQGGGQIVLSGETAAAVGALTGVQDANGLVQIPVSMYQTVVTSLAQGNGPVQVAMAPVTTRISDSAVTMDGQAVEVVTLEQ
Myc proto-oncogene protein (Homo sapiens), sequence (P01106 whole entry, looked up): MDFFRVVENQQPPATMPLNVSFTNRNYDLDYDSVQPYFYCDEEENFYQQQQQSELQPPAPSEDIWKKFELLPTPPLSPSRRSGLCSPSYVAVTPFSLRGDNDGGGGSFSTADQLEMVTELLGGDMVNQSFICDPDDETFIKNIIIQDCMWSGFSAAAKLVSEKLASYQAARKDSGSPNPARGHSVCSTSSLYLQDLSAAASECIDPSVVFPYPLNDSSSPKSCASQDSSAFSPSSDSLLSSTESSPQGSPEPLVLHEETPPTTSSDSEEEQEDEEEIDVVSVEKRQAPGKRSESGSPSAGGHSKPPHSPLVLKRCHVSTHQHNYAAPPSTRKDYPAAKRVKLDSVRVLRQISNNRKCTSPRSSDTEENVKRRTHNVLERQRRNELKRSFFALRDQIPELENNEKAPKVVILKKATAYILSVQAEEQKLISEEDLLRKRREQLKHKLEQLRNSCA
Cellular tumor antigen p53 (Homo sapiens), sequence (P04637 whole entry, looked up): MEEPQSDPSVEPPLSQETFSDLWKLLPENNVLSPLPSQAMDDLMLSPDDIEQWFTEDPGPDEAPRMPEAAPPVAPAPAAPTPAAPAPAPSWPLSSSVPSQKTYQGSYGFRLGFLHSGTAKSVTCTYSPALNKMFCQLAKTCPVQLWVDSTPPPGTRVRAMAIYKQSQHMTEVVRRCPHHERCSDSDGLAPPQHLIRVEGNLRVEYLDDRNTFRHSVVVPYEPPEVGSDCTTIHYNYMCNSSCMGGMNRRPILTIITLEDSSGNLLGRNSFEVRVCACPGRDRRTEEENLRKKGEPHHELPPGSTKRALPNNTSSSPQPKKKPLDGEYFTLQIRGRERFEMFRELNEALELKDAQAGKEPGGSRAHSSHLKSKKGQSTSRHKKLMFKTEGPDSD
human Peroxisome Proliferator-activated Receptor delta (PPARd), PPARD (gene 5467), sequence (Q03181 whole entry, looked up, the tested form may be a part): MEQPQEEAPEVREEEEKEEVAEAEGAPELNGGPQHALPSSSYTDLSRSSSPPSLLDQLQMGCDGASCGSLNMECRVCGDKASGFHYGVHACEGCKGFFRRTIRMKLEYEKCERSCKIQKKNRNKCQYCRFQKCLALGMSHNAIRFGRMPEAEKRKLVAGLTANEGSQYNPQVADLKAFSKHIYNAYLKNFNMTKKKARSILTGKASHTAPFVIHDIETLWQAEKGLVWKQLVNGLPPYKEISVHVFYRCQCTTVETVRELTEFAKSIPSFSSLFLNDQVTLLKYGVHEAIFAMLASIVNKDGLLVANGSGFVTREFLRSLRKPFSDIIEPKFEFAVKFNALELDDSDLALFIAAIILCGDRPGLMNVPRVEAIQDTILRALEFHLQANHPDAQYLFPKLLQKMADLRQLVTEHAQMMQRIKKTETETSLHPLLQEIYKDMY
Transcriptional activator Myb (Homo sapiens), sequence (P10242 whole entry, looked up): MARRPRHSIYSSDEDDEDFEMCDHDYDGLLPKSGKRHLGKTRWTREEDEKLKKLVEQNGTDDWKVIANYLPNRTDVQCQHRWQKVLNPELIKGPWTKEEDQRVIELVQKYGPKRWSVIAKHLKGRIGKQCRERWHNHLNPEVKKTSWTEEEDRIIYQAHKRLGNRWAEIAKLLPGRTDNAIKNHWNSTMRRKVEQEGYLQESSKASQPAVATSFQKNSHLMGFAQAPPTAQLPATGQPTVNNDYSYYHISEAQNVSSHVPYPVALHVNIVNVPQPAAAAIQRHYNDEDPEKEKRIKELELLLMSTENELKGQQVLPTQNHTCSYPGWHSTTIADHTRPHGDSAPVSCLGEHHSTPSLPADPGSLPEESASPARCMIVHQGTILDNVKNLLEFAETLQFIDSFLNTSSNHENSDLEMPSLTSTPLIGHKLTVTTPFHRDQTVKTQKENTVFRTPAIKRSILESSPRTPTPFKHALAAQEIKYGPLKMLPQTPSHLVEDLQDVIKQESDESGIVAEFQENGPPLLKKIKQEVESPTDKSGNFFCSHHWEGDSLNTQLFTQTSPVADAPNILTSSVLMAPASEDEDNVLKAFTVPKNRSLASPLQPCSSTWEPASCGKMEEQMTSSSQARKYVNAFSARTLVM
Peroxisome proliferator-activated receptor gamma (Homo sapiens), sequence (P37231 whole entry, looked up): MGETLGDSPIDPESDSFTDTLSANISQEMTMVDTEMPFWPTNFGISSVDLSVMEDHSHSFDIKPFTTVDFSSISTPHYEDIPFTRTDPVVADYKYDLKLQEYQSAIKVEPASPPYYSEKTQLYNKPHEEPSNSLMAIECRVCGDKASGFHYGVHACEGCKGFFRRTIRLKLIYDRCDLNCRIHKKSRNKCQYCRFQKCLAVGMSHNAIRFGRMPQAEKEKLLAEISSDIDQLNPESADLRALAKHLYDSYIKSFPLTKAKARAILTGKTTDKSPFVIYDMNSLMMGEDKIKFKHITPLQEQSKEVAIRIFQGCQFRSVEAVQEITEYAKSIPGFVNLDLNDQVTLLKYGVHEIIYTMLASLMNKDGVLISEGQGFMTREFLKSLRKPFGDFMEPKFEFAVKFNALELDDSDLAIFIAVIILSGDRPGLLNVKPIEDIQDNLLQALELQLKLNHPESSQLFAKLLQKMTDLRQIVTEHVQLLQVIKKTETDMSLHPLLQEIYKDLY
human Retinoic Acid Receptor gamma (RARg), RARG (gene 5916), sequence (P13631 whole entry, looked up, the tested form may be a part): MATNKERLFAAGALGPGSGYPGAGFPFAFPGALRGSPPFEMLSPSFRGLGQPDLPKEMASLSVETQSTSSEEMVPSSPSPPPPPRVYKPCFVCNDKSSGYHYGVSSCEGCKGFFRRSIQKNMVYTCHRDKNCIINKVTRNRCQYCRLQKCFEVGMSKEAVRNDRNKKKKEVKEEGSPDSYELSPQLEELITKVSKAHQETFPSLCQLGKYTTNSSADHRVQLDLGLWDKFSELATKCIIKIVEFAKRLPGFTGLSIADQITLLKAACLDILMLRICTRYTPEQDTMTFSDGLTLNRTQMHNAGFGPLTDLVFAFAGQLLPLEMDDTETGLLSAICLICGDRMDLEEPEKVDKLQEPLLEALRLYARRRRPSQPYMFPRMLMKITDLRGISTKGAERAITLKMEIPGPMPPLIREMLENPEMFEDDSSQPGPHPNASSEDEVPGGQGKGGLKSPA

Take `CCCCN(CCCC)N=O`: the result in assay [1], in assay [2], in assay [3], in assay [4], in [5] and in assay [6] was inactive. The molecule was classed as inactive in assay [7], in assay [8], in assay [9], in [10], in [11] and in [12]. Moreover, the molecule was classed as inactive in assay [13], in assay [14], in assay [15] and in [16].

As to `CC(C)(C)c1ccccc1OP(=O)(Oc1ccccc1)Oc1ccccc1`, the result in [1], in assay [2], in assay [3], in assay [4], in [5] and in assay [7] was inactive. The molecule was called inactive in assay [8] and in assay [17]. Moreover, the AC50 – broadly, the concentration at which the activity in the assay is half-maximal – in assay [6] is 19.8 µM (active); in assay [9] it was 20 µM (active); in assay [10] it was 20 µM (active); in assay [11], 28.6 µM (active); in [12] it was 26.2 µM (active); in assay [14], 31.9 µM (active). In addition, the AC50 in [15] was 20 µM (active); in assay [18] it was 3.63 µM (active); in assay [16], 0.156 µM (active).

For the molecule `CCCCN(CC)C(=O)SCCC`, the outcome in assay [1], in [2], in [3], in [4], in assay [5] and in assay [6] was inactive. The outcome in assay [7], in [8], in assay [17], in assay [18], in assay [16] and in [19] was inactive.

Take `COP(=O)(O)OC`: the molecule was classed as inactive in assay [1], in assay [2], in [3], in [4], in assay [5] and in assay [6]. The result in assay [7], in assay [8], in assay [9], in assay [11], in assay [12] and in assay [17] was inactive. Further, the result in assay [14], in assay [20], in assay [15], in assay [18] and in assay [19] was inactive. Moreover, the results for the AC50 in assay [10] and in assay [16] were 0.062 µM (active) and 27.2 µM (active), respectively.

With `Cc1ccc(C(=O)Cl)cc1`, the molecule was classed as inactive in assay [1], in assay [2], in assay [3], in assay [4], in assay [5] and in assay [6]. For the same molecule, the outcome in assay [7], in assay [8], in assay [13], in assay [20] and in [18] was inactive.

With `[N-]=[N+]=[N-]`, the molecule was called inactive in assay [1], in assay [2], in assay [3], in [5], in assay [6] and in assay [7]. The molecule was called inactive in [8], in assay [9], in [10], in [11], in [12] and in [13]. Besides, the molecule was classed as inactive in assay [17], in assay [14] and in assay [15]. Moreover, the AC50 in assay [4] is 100 µM (active).

For the molecule `CC(O)C(F)(F)C(F)(F)F` (configuration not stated), the outcome in [1], in [2], in [3], in assay [4], in assay [5] and in assay [6] was inactive. For the same molecule, the molecule was called inactive in [7], in [8], in assay [9], in assay [10], in assay [11] and in [12]. In addition, the call in assay [13], in assay [14], in assay [20], in [15], in assay [18] and in [16] was inactive.

With `CC(=O)CCc1ccc2c(c1)OCO2`, the result in [1], in assay [2], in assay [3], in assay [4], in assay [5] and in assay [6] was inactive. For the same molecule, the call in assay [7], in [8], in assay [13], in [17], in [20] and in [18] was inactive. In assay [16], the molecule was classed as inactive.
